Assay results published in PubChem BioAssay.
Active and inactive are the calls of the source.

How the values were obtained:
[1] = optical density shifts of acrAB sulA E. coli – strain DRC41, OD650, 48 h, E. coli filamentation inducer project, primary screen (AID 1152); conditions: higher = more signal, called active from +8 up or from −8 down;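 further: E. coli MC1000 strain DRC41 lacking acrAB efflux pump and sulA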
[2] = probe aLefty1 binding on compound microarray – biochemical, small-molecule microarray, 635/667 nm fluorescence, primary screen (AID 1153); conditions: higher = more signal;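 further: score merges spot fluorescence with signal-to-noise ratio from the scanned slide images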
[3] = plasmodial surface anion channel blockers, osmotic lysis – cell-based, P. falciparum Indochina, OD700, 1 h, primary screen (AID 1154); conditions: P. falciparum Indochina infected RBC osmotic lysis, higher = more signal, called active from +8 up or from −8 down
[4] = plasmodial surface anion channel blockers, osmotic lysis – cell-based, P. falciparum Indochina, OD700, 2 h, primary screen (AID 1155);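 further: lysis reports solute entry through the parasite surface anion channel PSAC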; conditions: P. falciparum Indochina infected erythrocytes, higher = more signal, called active from +8 up or from −8 down
[5] = changes in parasitized red cell lysis, either direction – P. falciparum Indochina, OD700, 3 h, PSAC antagonist project, primary screen (AID 1156); conditions: P. falciparum-infected erythrocytes, osmotic lysis, higher = more signal, called active from +8 up or from −8 down
[6] = plasmodial surface anion channel blockers, osmotic lysis – cell-based, P. falciparum Indochina, OD700, 18 h, primary screen (AID 1157); conditions: P. falciparum Indochina infected erythrocytes, osmotic lysis OD700, 18 h; higher = more signal, called active from +8 up or from −8 down
[7] = S6 kinase pathway phospho-S6 level changes – cell-based, A549, cytoblot, luminescence, serum-stimulated, primary screen (AID 1158); conditions: 5 h, higher = more signal;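 further: serum-stimulated A549 lung adenocarcinoma cells; signal is phosphorylated S6 detected by cytoblot immunostaining with HRP secondary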
[8] = molecular target: NADPH oxidase 2 (Homo sapiens) (UniProt P04839); experiment: compounds shifting NOX2 Amplex Red fluorescence – cell-based, HEK293-NOX2, PMA-stimulated, NOX inhibitor project, primary screen (AID 1159); conditions: 45 min, higher = more signal, called active from +8 up or from −8 down; further: test concentration not given here
[9] = molecular target: NADPH oxidase 4 (Homo sapiens) (UniProt Q9NPH5); experiment: compounds shifting NOX4 Amplex Red fluorescence – cell-based, HEK293-NOX4, tetracycline-induced, NOX inhibitor project, primary screen (AID 1160); conditions: HEK293-NOX4, Amplex Red H2O2 fluorescence, 45 min; higher = more signal, called active from +8 up or from −8 down
[10] = molecular target: NADPH oxidase 5 (Homo sapiens) (UniProt Q96PH1); experiment: compounds shifting NOX5 Amplex Red fluorescence – cell-based, HEK293-NOX5, NOX inhibitor project, primary screen (AID 1161); conditions: HEK293-NOX5, ionomycin, 45 min, higher = more signal
[11] = compound effects on lung adenocarcinoma cell viability – A549, calcein-AM fluorescence, 48 h, basal, profiling panel (AID 1162); conditions: higher = more signal; further: test concentration not given here
[12] = compound effects on differentiated 3T3-L1 adipocyte viability – cell-based, 3T3-L1 adipocytes, calcein-AM fluorescence, 48 h, basal, profiling panel (AID 1163); conditions: 3T3-L1 adipocytes viability, higher = more signal; further: test concentration not given here
[13] = compound effects on hepatocellular carcinoma cell viability – HepG2, calcein-AM fluorescence, 48 h, basal, profiling panel (AID 1164); conditions: higher = more signal; further: test concentration not given here
[14] = compound effects on multiple myeloma cell viability – MM1S, calcein-AM fluorescence, 48 h, basal, profiling panel (AID 1165); conditions: higher = more signal; further: test concentration not given here
[15] = calcein-AM signal in unstimulated myeloma cells – cell-based, calcein-AM fluorescence, 48 h, PK04 Diversity Set, profiling panel (AID 1166); conditions: RPMI8226 myeloma viability, higher = more signal;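 further: cells grown under basal conditions without added stimulus; test concentration not given here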
[16] = JC-1 mitochondrial signal, unstimulated HepG2 cells – cell-based, JC-1 fluorescence, 24 h, 100 nL compound, profiling panel (AID 1167); conditions: HepG2 mitochondrial potential, higher = more signal; further: test concentration not given here
[17] = JC-1 mitochondrial signal, unstimulated adipocytes – cell-based, JC-1 fluorescence, 3T3-L1 adipocytes, 24 h, 100 nL compound, profiling panel (AID 1168); conditions: JC-1 mitochondrial fluorescence, higher = more signal, called active from +8 up or from −8 down; further: test concentration not given here
[18] = JC-1 mitochondrial signal, unstimulated myeloma cells – cell-based, JC-1 fluorescence, RPMI8226, 24 h, 100 nL compound, profiling panel (AID 1169); conditions: JC-1 mitochondrial potential fluorescence, higher = more signal; further: test concentration not given here
[19] = JC-1 mitochondrial signal, unstimulated MM1S myeloma – cell-based, JC-1 fluorescence, 24 h, 100 nL compound, profiling panel (AID 1170); conditions: MM1S mitochondrial potential, higher = more signal; further: test concentration not given here
[20] = resazurin metabolic signal in A549 cells – cell-based, resazurin fluorescence, 24 h, PK04 Diversity Set, profiling panel (AID 1171); conditions: A549 viability, higher = more signal, called active from +8 up or from −8 down; further: test concentration not given here

Sequence of NADPH oxidase 2 (Homo sapiens) (P04839 whole entry, looked up): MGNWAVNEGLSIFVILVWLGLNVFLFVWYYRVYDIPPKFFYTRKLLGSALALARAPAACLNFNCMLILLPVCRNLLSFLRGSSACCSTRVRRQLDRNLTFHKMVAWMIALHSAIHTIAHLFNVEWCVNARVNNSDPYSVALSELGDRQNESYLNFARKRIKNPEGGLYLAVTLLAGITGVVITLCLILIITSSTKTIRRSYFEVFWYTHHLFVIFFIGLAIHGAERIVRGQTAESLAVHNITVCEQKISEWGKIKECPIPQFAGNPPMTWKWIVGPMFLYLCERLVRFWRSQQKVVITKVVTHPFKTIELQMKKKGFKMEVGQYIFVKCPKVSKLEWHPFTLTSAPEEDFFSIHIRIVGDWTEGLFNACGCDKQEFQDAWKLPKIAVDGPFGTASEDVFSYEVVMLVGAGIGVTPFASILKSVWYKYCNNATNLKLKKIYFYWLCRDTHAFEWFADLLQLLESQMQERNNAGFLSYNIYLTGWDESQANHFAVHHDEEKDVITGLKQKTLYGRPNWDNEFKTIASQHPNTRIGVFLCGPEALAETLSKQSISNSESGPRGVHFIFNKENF
Sequence of NADPH oxidase 5 (Homo sapiens) (Q96PH1 whole entry, looked up): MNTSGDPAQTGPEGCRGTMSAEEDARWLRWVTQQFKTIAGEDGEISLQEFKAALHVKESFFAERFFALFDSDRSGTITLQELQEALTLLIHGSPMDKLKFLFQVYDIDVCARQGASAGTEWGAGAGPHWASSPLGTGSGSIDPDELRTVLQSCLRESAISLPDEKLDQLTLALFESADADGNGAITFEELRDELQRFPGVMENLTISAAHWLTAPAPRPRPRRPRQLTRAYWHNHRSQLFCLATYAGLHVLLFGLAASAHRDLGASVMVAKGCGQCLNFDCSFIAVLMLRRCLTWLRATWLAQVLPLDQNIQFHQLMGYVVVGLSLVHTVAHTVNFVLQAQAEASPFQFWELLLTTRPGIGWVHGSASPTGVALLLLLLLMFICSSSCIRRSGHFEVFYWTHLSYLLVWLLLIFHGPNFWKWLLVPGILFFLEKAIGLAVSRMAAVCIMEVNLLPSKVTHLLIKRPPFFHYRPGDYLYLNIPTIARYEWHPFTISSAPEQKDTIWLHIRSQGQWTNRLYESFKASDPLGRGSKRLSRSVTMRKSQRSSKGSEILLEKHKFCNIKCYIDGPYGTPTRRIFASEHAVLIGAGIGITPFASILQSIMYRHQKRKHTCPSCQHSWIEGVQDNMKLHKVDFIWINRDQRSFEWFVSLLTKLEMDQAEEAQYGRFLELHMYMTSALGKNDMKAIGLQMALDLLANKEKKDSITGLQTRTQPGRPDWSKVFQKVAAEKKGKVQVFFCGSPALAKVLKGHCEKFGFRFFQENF
Sequence of NADPH oxidase 4 (Homo sapiens) (Q9NPH5 whole entry, looked up): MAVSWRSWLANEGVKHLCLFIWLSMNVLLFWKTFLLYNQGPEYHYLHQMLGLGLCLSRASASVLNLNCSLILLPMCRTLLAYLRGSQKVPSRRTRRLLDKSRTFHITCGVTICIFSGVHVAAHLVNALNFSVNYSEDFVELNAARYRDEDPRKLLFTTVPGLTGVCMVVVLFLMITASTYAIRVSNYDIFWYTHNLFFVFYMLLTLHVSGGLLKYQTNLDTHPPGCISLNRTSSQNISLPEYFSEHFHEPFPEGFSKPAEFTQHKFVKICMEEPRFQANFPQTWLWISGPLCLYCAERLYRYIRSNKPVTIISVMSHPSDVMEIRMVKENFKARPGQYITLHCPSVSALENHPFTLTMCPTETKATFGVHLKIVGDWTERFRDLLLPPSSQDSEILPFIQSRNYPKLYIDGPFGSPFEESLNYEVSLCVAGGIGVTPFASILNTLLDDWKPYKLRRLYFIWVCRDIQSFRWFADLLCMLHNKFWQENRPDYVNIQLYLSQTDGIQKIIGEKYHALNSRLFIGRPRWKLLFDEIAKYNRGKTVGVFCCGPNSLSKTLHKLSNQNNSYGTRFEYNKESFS

COCCOC(=O)N1C(=O)[C@@]2(c3cc(C#CCCO)ccc31)[C@H](c1ccc(O)cc1)N1[C@H](c3ccccc3)[C@H](c3ccccc3)OC(=O)[C@H]1[C@@H]2C(=O)N1CCc2cc(OC)c(OC)cc2C1
z-score [1]: -0.0188 (inactive) | composite z-score [2]: 0.469 | z-score [3]: 1.22 (inactive) | z-score [4]: 0.141 (inactive) | z-score [5]: 0.203 (inactive) | z-score [6]: 0.286 (inactive) | z-score [7]: 0.212 | z-score [8]: 0.611 (inactive) | z-score [9]: 0.522 (inactive) | z-score [10]: 1.02 | z-score [11]: 1.1 | z-score [12]: 0.462 | z-score [13]: 1.04 | z-score [14]: 0.664 | z-score [15]: 0.113 | z-score [16]: 0.374 | z-score [17]: 0.57 (inactive) | z-score [18]: -0.253 | z-score [19]: -0.602 | z-score [20]: -0.0256 (inactive)

COC(=O)[C@@]1(Cc2ccc(OC)cc2)[C@H]2c3cc(C(=O)N4CCCC4)n(CCc4ccc(OC)c(Br)c4)c3C[C@H]2CN1C(=O)c1ccccc1
z-score [1]: -0.536 (inactive) | composite z-score [2]: 0.291 | z-score [3]: 2.64 (inactive) | z-score [4]: 0.809 (inactive) | z-score [5]: -0.0758 (inactive) | z-score [6]: 0.568 (inactive) | z-score [7]: 0.348 | z-score [8]: 0.798 (inactive) | z-score [9]: 0.0418 (inactive) | z-score [10]: -0.759 | z-score [11]: -0.572 | z-score [12]: -0.3 | z-score [13]: 0.347 | z-score [14]: -0.245 | z-score [15]: -1.51 | z-score [16]: 2.24 | z-score [17]: -0.641 (inactive) | z-score [18]: -0.767 | z-score [19]: -0.569 | z-score [20]: 0.568 (inactive)

C=C(CCCC)/C(=C/C[C@H](OC(C)=O)c1cccc(OCCO)c1)c1cc(C(=O)OC)ccc1OC
z-score [1]: 1.19 (inactive) | composite z-score [2]: -0.007 | z-score [3]: 21 (active) | z-score [4]: 3.75 (inactive) | z-score [5]: 2.43 (inactive) | z-score [6]: 1.21 (inactive) | z-score [7]: -0.377 | z-score [8]: 1.39 (inactive) | z-score [9]: 1.02 (inactive) | z-score [10]: -0.963 | z-score [11]: 2.28 | z-score [12]: 0.477 | z-score [13]: 0.651 | z-score [14]: -0.965 | z-score [15]: -2.14 | z-score [16]: 2.19 | z-score [17]: 0.18 (inactive) | z-score [18]: -0.111 | z-score [19]: 0.309 | z-score [20]: 2.7 (inactive)

COC(=O)[C@@]1(Cc2ccccc2)[C@H]2c3cc(C(=O)N4CCCC4)n(Cc4ccc(C(F)(F)F)nc4)c3C[C@H]2CN1C(=O)c1ccccc1
z-score [1]: -1.31 (inactive) | composite z-score [2]: 0.689 | z-score [3]: 2.24 (inactive) | z-score [4]: 0.145 (inactive) | z-score [5]: 1.45 (inactive) | z-score [6]: 0.444 (inactive) | z-score [7]: -0.467 | z-score [8]: 0.262 (inactive) | z-score [9]: 0.396 (inactive) | z-score [10]: -3.03 | z-score [11]: -0.567 | z-score [12]: 1.88 | z-score [13]: -0.499 | z-score [14]: -0.331 | z-score [15]: -1.59 | z-score [16]: 1.5 | z-score [17]: -0.657 (inactive) | z-score [18]: -0.561 | z-score [19]: -0.796 | z-score [20]: 0.263 (inactive)

C=CCN1C(=O)[C@]2(O[C@H](CCO)[C@@H]([Si](C)(C)c3ccc(OC)cc3)[C@@H]2C)c2ccccc21
z-score [1]: -1.95 (inactive) | composite z-score [2]: -0.33 | z-score [3]: 11.9 (active) | z-score [4]: 2.43 (inactive) | z-score [5]: -2.63 (inactive) | z-score [6]: 1.19 (inactive) | z-score [7]: -0.613 | z-score [8]: -0.536 (inactive) | z-score [9]: -0.0158 (inactive) | z-score [10]: -1.23 | z-score [11]: -3.94 | z-score [12]: -0.448 | z-score [13]: -4.62 | z-score [14]: -2.7 | z-score [15]: -4.37 | z-score [16]: -3.42 | z-score [17]: -0.0442 (inactive) | z-score [18]: -1.18 | z-score [19]: -2.21 | z-score [20]: -1.83 (inactive)

COCCOC(=O)N1C(=O)[C@@]2(c3cc(C#CC4=CCCCC4)ccc31)[C@H](c1ccccc1OCCO)N1[C@H](c3ccccc3)[C@H](c3ccccc3)OC(=O)[C@H]1[C@@H]2C(N)=O
z-score [1]: 1.97 (inactive) | composite z-score [2]: -0.0611 | z-score [3]: 2.66 (inactive) | z-score [4]: 0.298 (inactive) | z-score [5]: -0.714 (inactive) | z-score [6]: -0.0482 (inactive) | z-score [7]: 2.22 | z-score [8]: 1.77 (inactive) | z-score [9]: 0.548 (inactive) | z-score [10]: -0.172 | z-score [11]: -1.13 | z-score [12]: 2.16 | z-score [13]: -2.29 | z-score [14]: -3.11 | z-score [15]: -4.02 | z-score [16]: -0.985 | z-score [17]: 0.686 (inactive) | z-score [18]: -0.96 | z-score [19]: -1.85 | z-score [20]: -1.35 (inactive)

COC(=O)C1=CC(CCCO)=CC(c2ccc(CN3CCCC3)cc2)N(Cc2sc3ccccc3c2Cl)C=C1C(=O)OC (stereo not given)
z-score [1]: 1.68 (inactive) | composite z-score [2]: 1.17 | z-score [3]: 3.27 (inactive) | z-score [4]: -0.28 (inactive) | z-score [5]: -0.235 (inactive) | z-score [6]: -1.02 (inactive) | z-score [7]: 1.6 | z-score [8]: 0.613 (inactive) | z-score [9]: 0.311 (inactive) | z-score [10]: 0.116 | z-score [11]: 1.38 | z-score [12]: 0.0739 | z-score [13]: 1.72 | z-score [14]: 0.217 | z-score [15]: 0.662 | z-score [16]: 4.71 | z-score [17]: 0.531 (inactive) | z-score [18]: 0.393 | z-score [19]: 2.3 | z-score [20]: -0.142 (inactive)

C/C=C/CN(C(=O)C#Cc1ccccc1)[C@H](CO[Si](C)(C)C(C)(C)C)c1ccccc1
z-score [1]: 2.64 (inactive) | composite z-score [2]: -0.324 | z-score [3]: 0.567 (inactive) | z-score [4]: -0.912 (inactive) | z-score [5]: -0.509 (inactive) | z-score [6]: -1.83 (inactive) | z-score [7]: 1.52 | z-score [8]: 0.405 (inactive) | z-score [9]: 0.123 (inactive) | z-score [10]: -0.373 | z-score [11]: -0.21 | z-score [12]: 1.45 | z-score [13]: -0.488 | z-score [14]: -2.38 | z-score [15]: -3.4 | z-score [16]: 2.31 | z-score [17]: 1.37 (inactive) | z-score [18]: -0.522 | z-score [19]: -0.0851 | z-score [20]: 0.365 (inactive)

O=C1c2ccccc2[C@@]2(Cc3ccccc3N(Cc3ccccc3)C2=O)[C@H](c2ccc(CO)cc2)N1Cc1ccccc1
z-score [1]: -0.757 (inactive) | composite z-score [2]: -0.147 | z-score [3]: -0.0384 (inactive) | z-score [4]: 0.0732 (inactive) | z-score [5]: 0.0046 (inactive) | z-score [6]: -0.11 (inactive) | z-score [7]: 0.244 | z-score [8]: 0.0584 (inactive) | z-score [9]: 0.572 (inactive) | z-score [10]: -0.107 | z-score [11]: -0.574 | z-score [12]: -0.269 | z-score [13]: -0.643 | z-score [14]: 0.0744 | z-score [15]: -0.851 | z-score [16]: -0.0723 | z-score [17]: -0.271 (inactive) | z-score [18]: 0.167 | z-score [19]: -0.353 | z-score [20]: -0.381 (inactive)
